Activity calls are given as the source filed them. Rule for the calls: active = hit-call score of the fitted dose curve at least 0.9, where 1 is the maximum; inactive = score below 0.9.
Columns and labels:
Settings in all cases: mRNA level, 48 h; actives raise or lower the signal
[1] = read-out: Ezrin (EZR), EZR (gene 7430); experiment: LTEA_HepaRG_EZR: Life Technologies and Expression Analysis (LTEA) Assay for Ezrin (EZR) using HepaRG (AID 2283491)
Outline: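 Gain or loss of EZR mRNA is scored relative to 0.5% DMSO in human HepaRG cultures treated 48 h with test chemicals in duplicate, eight half-log concentrations from 100 uM.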

[2] = read-out: Cytochrome P450 3A7 (Homo sapiens) (UniProt P24462); experiment: LTEA_HepaRG_CYP3A7: Life Technologies and Expression Analysis (LTEA) Assay for CYP3A7 using HepaRG (AID 2283492)
Outline: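 CYP3A7 transcript measured by qRT-PCR (ACTB, GAPDH, POLR2A normalization) after 48 h chemical exposure of HepaRG cells in duplicate. Eight half-log concentrations, maximum 100 uM, 0.5% DMSO vehicle; bidirectional curve fitting against DMSO baseline.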

CYP3A5 (gene 1577) = experiment: LTEA_HepaRG_CYP3A5: Life Technologies and Expression Analysis (LTEA) Assay for CYP3A5 using HepaRG (AID 2283493)
Outline: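 HepaRG cells, plated 48 h then in serum-free induction medium, dosed in duplicate for 48 h with eight half-log concentrations up to 100 uM in 0.5% DMSO. Gene mRNA by Fluidigm TaqMan qRT-PCR, normalized to ACTB, GAPDH, POLR2A.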

[3] = read-out: Cytochrome P450 4A22 (Homo sapiens) (UniProt Q5TCH4); experiment: LTEA_HepaRG_CYP4A22: Life Technologies and Expression Analysis (LTEA) Assay for Cytochrome P450 4A22 (CYP4A22) using HepaRG (AID 2283495)
Outline: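 Gene expression measured by qRT-PCR against three housekeeping genes (ACTB, GAPDH, POLR2A), with gain or loss fitted relative to 0.5% DMSO vehicle. HepaRG cultures received 48 h chemical treatment, top concentration 100 uM, half-log steps, duplicate wells.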

[4] = read-out: Cytochrome P450 7A1 (Homo sapiens) (UniProt P22680); experiment: LTEA_HepaRG_CYP7A1: Life Technologies and Expression Analysis (LTEA) Assay for Cytochrome P450 7A1 (CYP7A1) using HepaRG (AID 2283496)
Outline: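 HepaRG cells plated 48 h, then switched to serum-free induction medium and exposed in duplicate for 48 h to 8-point half-log series from 100 uM in 0.5% DMSO. CYP7A1 mRNA by qRT-PCR (TaqMan), normalized to ACTB/GAPDH/POLR2A; bidirectional fit versus DMSO.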

[5] = read-out: Glutathione S-Transferase (GSTA2), GSTA2 (gene 2939); experiment: LTEA_HepaRG_GSTA2: Life Technologies and Expression Analysis (LTEA) Assay for Glutathione S-Transferase (GSTA2) using HepaRG (AID 2283497)
Outline: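 Human HepaRG cells, plated 48 h, then exposed in serum-free induction medium for 48 h to eight half-log concentrations up to 100 uM in 0.5% DMSO, duplicate. GSTA2 mRNA by qRT-PCR, normalized to ACTB/GAPDH/POLR2A; bidirectional fit versus DMSO.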

[6] = read-out: growth arrest and DNA damage 45 (GADD45G), GADD45G (gene 10912); experiment: LTEA_HepaRG_GADD45G: Life Technologies and Expression Analysis (LTEA) Assay for growth arrest and DNA damage 45 (GADD45G) using HepaRG (AID 2283499)
Outline: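 GADD45G transcript level by qRT-PCR (housekeeping-normalized: ACTB, GAPDH, POLR2A) after 48 h chemical treatment of a single HepaRG lot in serum-free induction medium; eight-point half-log series up to 100 uM in 0.5% DMSO, duplicates, up- or down-regulation scored.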

[7] = read-out: Glutamate-cysteine ligase regulatory (GCLM), GCLM (gene 2730); experiment: LTEA_HepaRG_GCLM: Life Technologies and Expression Analysis (LTEA) Assay for Glutamate-cysteine ligase regulatory (GCLM) using HepaRG (AID 2283500)
Outline: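 Differentiated HepaRG cells exposed 48 h in serum-free induction medium to eight half-log concentrations up to 100 uM (0.5% DMSO). GCLM mRNA by TaqMan qRT-PCR, normalized to ACTB, GAPDH and POLR2A; bidirectional fit versus DMSO.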

[8] = read-out: Glutathione S-transferase M3 (GSTM3), GSTM3 (gene 2947); experiment: LTEA_HepaRG_GSTM3: Life Technologies and Expression Analysis (LTEA) Assay for Glutathione S-transferase M3 (GSTM3) using HepaRG (AID 2283501)
Outline: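 GSTM3 transcript levels came from Fluidigm TaqMan qRT-PCR normalized to three housekeeping genes, fitted in both directions against DMSO. HepaRG cultures received chemicals for 48 h in serum-free induction medium (0.5% DMSO), 8 half-log concentrations up to 100 uM, duplicate.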

[9] = read-out: Heat shock 70 kDa protein 1 (HSPA1A), gene 3303; experiment: LTEA_HepaRG_HSPA1A: Life Technologies and Expression Analysis (LTEA) Assay for Heat shock 70 kDa protein 1 (HSPA1A) using HepaRG (AID 2283502)
Outline: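 Human HepaRG cells in serum-free induction medium were exposed in duplicate for 48 h to 8 half-log concentrations, highest 100 uM, in 0.5% DMSO. HSPA1A mRNA read by TaqMan qRT-PCR, normalized to ACTB, GAPDH, POLR2A, fitted bidirectionally against DMSO.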

[10] = read-out: Hypoxia-inducible factor 1-alpha (Homo sapiens) (UniProt Q16665); experiment: LTEA_HepaRG_HIF1A: Life Technologies and Expression Analysis (LTEA) Assay for Hypoxia-inducible factor 1 (HIF1A) Trancription factor using HepaRG (AID 2283503)
Outline: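 Differentiated HepaRG cells in serum-free induction medium exposed 48 h, in duplicate, to 8-point half-log series from 100 uM in 0.5% DMSO. HIF1A mRNA measured by TaqMan qRT-PCR, normalized to ACTB/GAPDH/POLR2A, fitted bidirectionally versus DMSO.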

[11] = read-out: 3-Hydroxy-3-Methylglutaryl-CoA Synthase 2 (HMGCS2), HMGCS2 (gene 3158); experiment: LTEA_HepaRG_HMGCS2: Life Technologies and Expression Analysis (LTEA) Assay for 3-Hydroxy-3-Methylglutaryl-CoA Synthase 2 (HMGCS2) using HepaRG (AID 2283504)
Outline: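 Readout is HMGCS2 transcript by qRT-PCR, housekeeping-normalised (ACTB/GAPDH/POLR2A) and fitted bidirectionally against 0.5% DMSO. Differentiated HepaRG cells received chemicals 48 h, duplicate wells, eight half-log concentrations topping at 100 uM.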

HGF (gene 3082) = experiment: LTEA_HepaRG_HGF: Life Technologies and Expression Analysis (LTEA) Assay for Hepatocyte Growth Facto (HGF) using HepaRG (AID 2283505)
Outline: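 HGF transcript was quantified by TaqMan qRT-PCR against three housekeeping genes after 48 h treatment of HepaRG cells. Exposure ran in duplicate over eight half-log steps topping at 100 uM in 0.5% DMSO vehicle.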

[12] = read-out: Insulin Like Growth Factor 1 (IGF1), IGF1 (gene 3479); experiment: LTEA_HepaRG_IGF1: Life Technologies and Expression Analysis (LTEA) Assay for Insulin Like Growth Factor 1 (IGF1) using HepaRG (AID 2283506)
Outline: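 Differentiated HepaRG cells in serum-free induction medium, exposed 48 h in duplicate to 8 half-log concentrations up to 100 uM in 0.5% DMSO. IGF1 mRNA by Fluidigm qRT-PCR, normalised to ACTB, GAPDH and POLR2A.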

[13] = read-out: Intercellular Adhesion Molecule 1 (ICAM1), ICAM1 (gene 3383); experiment: LTEA_HepaRG_ICAM1: Life Technologies and Expression Analysis (LTEA) Assay for Intercellular Adhesion Molecule 1 (ICAM1) using HepaRG (AID 2283507)
Outline: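 ICAM1 transcript levels measured by qRT-PCR, normalized to three housekeeping genes (ACTB, GAPDH, POLR2A), after 48 h chemical exposure of HepaRG cells. Duplicate eight-point half-log series from 100 uM in 0.5% DMSO; gain or loss fitted against vehicle.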

[14] = read-out: Insulin-like growth factor-binding protein 1 (IGFBP1), IGFBP1 (gene 3484); experiment: LTEA_HepaRG_IGFBP1: Life Technologies and Expression Analysis (LTEA) Assay for Insulin-like growth factor-binding protein 1 (IGFBP1) using HepaRG (AID 2283508)
Outline: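 Read-out is qRT-PCR transcript level normalized to three housekeeping genes, fitted in both directions against 0.5% DMSO. Differentiated HepaRG cells received eight half-log concentrations (top 100 uM) in duplicate for 48 h in serum-free induction medium.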

[15] = read-out: Interleukin 6 (IL6), IL6 (gene 3569); experiment: LTEA_HepaRG_IL6: Life Technologies and Expression Analysis (LTEA) Assay for Interleukin 6 (IL6) using HepaRG (AID 2283509)
Outline: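 Differentiated human HepaRG cells, plated 48 h then switched to serum-free induction medium, were exposed in duplicate for 48 h to eight half-log concentrations up to 100 uM in 0.5% DMSO. IL6 mRNA measured by qRT-PCR, normalized to ACTB/GAPDH/POLR2A.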

[16] = read-out: Interleukin 6 Receptor (IL6R), IL6R (gene 3570); experiment: LTEA_HepaRG_IL6R: Life Technologies and Expression Analysis (LTEA) Assay for Interleukin 6 Receptor (IL6R) using HepaRG (AID 2283510)
Outline: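 Differentiated HepaRG cells, plated 48 h, then exposed in duplicate for 48 h in serum-free induction medium to 8 half-log concentrations (top 100 uM, 0.5% DMSO). IL6R mRNA measured by TaqMan qRT-PCR, normalized to ACTB/GAPDH/POLR2A; bidirectional fit vs DMSO.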

[17] = read-out: Fatty Acid-Binding Protein 1 (FABP1), FABP1 (gene 2168); experiment: LTEA_HepaRG_FABP1: Life Technologies and Expression Analysis (LTEA) Assay for Fatty Acid-Binding Protein 1 (FABP1) using HepaRG (AID 2283494)
Outline: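 Differentiated human HepaRG cells were exposed in duplicate for 48 h in serum-free induction medium to 8-point half-log concentration series topping at 100 uM in 0.5% DMSO. FABP1 mRNA measured by TaqMan qRT-PCR, normalized to ACTB/GAPDH/POLR2A; bidirectional fit versus DMSO.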

[18] = read-out: Glutamate-cysteine ligase catalytic (GCLC), GCLC (gene 2729); experiment: LTEA_HepaRG_GCLC: Life Technologies and Expression Analysis (LTEA) Assay for Glutamate-cysteine ligase catalytic (GCLC) using HepaRG (AID 2283498)
Outline: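 Differentiated human HepaRG cells, plated 48 h then switched to serum-free induction medium, were exposed in duplicate for 48 h to 8 half-log concentrations topping at 100 uM in 0.5% DMSO. GCLC mRNA was quantified by qRT-PCR against ACTB, GAPDH and POLR2A.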

Measured: AC50

Chain of Hypoxia-inducible factor 1-alpha (Homo sapiens) (Q16665 whole entry, looked up): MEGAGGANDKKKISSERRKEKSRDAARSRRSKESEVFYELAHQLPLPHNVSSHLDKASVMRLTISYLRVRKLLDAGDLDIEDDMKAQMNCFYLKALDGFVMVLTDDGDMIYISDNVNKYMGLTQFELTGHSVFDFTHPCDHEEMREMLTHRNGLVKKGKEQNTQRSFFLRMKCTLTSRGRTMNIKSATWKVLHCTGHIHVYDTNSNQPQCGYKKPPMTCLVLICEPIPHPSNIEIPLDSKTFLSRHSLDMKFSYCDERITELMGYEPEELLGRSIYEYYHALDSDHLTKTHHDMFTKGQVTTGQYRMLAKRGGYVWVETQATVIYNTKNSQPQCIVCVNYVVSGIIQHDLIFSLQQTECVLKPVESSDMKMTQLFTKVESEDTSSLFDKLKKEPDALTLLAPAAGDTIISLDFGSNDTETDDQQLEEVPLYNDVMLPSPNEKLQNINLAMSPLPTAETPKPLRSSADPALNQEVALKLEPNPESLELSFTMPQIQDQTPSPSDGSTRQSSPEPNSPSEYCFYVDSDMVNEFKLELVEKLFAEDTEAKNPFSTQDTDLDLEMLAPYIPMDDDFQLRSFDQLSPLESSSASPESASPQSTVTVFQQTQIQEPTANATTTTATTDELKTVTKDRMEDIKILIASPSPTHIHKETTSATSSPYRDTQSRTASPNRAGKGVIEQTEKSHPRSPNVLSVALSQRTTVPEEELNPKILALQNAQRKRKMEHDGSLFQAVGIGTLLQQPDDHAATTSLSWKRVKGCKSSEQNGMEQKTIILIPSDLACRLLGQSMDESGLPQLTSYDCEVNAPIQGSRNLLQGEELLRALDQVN
Chain of Cytochrome P450 3A7 (Homo sapiens) (P24462 whole entry, looked up): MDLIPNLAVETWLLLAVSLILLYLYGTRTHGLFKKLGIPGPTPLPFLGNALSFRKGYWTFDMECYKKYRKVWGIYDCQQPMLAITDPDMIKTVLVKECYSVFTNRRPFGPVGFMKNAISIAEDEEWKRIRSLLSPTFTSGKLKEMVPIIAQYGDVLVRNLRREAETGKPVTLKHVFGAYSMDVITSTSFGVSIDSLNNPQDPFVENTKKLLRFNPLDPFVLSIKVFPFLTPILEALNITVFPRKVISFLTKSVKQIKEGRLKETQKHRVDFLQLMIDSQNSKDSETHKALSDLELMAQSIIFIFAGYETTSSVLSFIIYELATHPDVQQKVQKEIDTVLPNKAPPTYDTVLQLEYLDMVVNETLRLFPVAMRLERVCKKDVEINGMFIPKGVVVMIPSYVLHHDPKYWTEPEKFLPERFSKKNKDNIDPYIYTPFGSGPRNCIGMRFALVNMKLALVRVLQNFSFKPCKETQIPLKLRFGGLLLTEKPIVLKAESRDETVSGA

C1N2CN3CN1CN(C2)C3
not listed: [17] | [18]
inactive: all other assays above

CC[C@H](C)C(=O)O[C@H]1C[C@@H](C)C=C2C=C[C@H](C)[C@H](CC[C@@H]3C[C@@H](O)CC(=O)O3)[C@H]21
active: [17] 13.2 µM
not listed: [2] | CYP3A5 (gene 1577) | [7] | [15] | [18]
inactive: all other assays above

Nc1ccc(Nc2ccccc2)cc1
active: [2] 62.7 µM | [4] 50 µM | [10] 50 µM | [11] 60.9 µM | [12] 50 µM
not listed: [17] | [18]
inactive: all other assays above

Cn1cnc([N+](=O)[O-])c1Sc1ncnc2nc[nH]c12
active: [3] 0.238 µM | [4] 2.09 µM | [5] 1.35 µM | [6] 1.11 µM | [11] 3.93 µM | [13] 3.59 µM | [14] 2.75 µM
not listed: [2] | [10] | [15] | [17]
inactive: all other assays above

From PubChem BioAssay (EPA / NIEHS)
